According to PubChem BioAssay (EPA / NIEHS):
Results filed as inconclusive are left out. The source holds several records for some structures; these can differ, active in one and inactive in another. Activity calls are given as the source filed them. How the source made its calls, unless noted: active means hit-call score of the fitted dose curve at least 0.9, where 1 is the maximum; inconclusive means response in the unintended direction; inactive means score below 0.9.

Assays:
[1] = molecular target: Estrogen receptor (Homo sapiens) (UniProt P03372); experiment: OT_ERa_GFPERaERE_0480: Odyssey Thera (OT) 8-hour HeLa Transcription Induction Assay for Estrogen Receptor (AID 2283381; active means hit-call score of the fitted dose curve at least 0.9, where 1 is the maximum; inactive means score below 0.9)
Chain of Estrogen receptor (Homo sapiens) (P03372 whole entry, looked up): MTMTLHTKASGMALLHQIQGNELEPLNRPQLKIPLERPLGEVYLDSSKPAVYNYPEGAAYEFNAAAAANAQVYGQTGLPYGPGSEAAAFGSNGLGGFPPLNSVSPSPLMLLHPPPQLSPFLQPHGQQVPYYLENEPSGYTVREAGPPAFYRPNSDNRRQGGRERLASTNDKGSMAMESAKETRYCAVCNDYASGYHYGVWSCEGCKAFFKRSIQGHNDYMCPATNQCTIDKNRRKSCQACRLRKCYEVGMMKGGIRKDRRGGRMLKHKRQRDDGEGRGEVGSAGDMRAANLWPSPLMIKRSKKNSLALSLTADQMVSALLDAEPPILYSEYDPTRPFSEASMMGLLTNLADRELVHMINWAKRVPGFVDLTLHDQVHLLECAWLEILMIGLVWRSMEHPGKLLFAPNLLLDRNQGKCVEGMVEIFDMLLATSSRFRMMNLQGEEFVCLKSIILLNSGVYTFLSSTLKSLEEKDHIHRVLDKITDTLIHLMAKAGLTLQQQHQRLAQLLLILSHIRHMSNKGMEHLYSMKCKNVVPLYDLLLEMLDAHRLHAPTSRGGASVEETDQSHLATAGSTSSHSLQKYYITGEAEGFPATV
Outline: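 HeLa cells dosed with compound and imaged by fluorescence microscopy at 8 h; GFP induction from an ERE reporter quantified by high-content image analysis and fitted as gain of signal against DMSO baseline.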

[2] = molecular target: Estrogen receptor (Homo sapiens) (UniProt P03372); experiment: OT_ERa_GFPERaERE_0120: Odyssey Thera (OT) 2-hour HeLa Transcription Induction Assay for Estrogen Receptor (AID 2283382)
Outline: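 HeLa cells were dosed with test chemical and read 2 hours later for GFP-ERα/ERE-linked fluorescent protein induction by fluorescence microscopy. Gain-of-signal was fitted relative to DMSO baseline, quantified by high content image analysis.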

[3] = molecular target: Retinoic acid receptor RXR-alpha (Homo sapiens) (UniProt P19793); experiment: OT_NURR1_NURR1RXRa_0480: Odyssey Thera (OT) 8-hour HEK293T Protein Complementation Assay for Nurr1/retinoid X receptor (RXR) (AID 2283385)
Chain of Retinoic acid receptor RXR-alpha (Homo sapiens) (P19793 whole entry, looked up, the tested form may be a part): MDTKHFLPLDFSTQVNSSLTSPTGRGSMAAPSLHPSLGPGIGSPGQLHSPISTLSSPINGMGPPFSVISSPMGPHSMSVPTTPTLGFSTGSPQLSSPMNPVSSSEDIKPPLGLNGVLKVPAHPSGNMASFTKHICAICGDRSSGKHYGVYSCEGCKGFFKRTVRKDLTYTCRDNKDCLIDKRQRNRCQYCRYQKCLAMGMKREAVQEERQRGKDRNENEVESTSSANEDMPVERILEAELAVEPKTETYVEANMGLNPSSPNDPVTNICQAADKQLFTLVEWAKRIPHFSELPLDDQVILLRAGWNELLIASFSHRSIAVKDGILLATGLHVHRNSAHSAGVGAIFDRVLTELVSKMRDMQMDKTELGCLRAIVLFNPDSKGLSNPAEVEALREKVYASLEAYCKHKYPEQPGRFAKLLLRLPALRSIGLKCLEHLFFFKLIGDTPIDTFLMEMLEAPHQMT
Outline: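 HEK293T cells expressing Nurr1 and RXRα fused to reporter fragments were dosed with compound for 8 hours. Complex formation was read as fluorescence intensity and analysed as gain of signal against DMSO as baseline.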

[4] = molecular target: Peroxisome proliferator-activated receptor gamma (Homo sapiens) (UniProt P37231); experiment: OT_PPARg_PPARgSRC1_0480: Odyssey Thera (OT) 8-hour Protein-Complementation Assay for Peroxisome Proliferator-activated Receptor Gamma / SRC-1 Co-activator (AID 2283387);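 further: nuclear to cytoplasmic split Venus YFP fluorescence ratio reporting PPARg SRC-1 interaction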
Chain of Peroxisome proliferator-activated receptor gamma (Homo sapiens) (P37231 whole entry, looked up, the tested form may be a part): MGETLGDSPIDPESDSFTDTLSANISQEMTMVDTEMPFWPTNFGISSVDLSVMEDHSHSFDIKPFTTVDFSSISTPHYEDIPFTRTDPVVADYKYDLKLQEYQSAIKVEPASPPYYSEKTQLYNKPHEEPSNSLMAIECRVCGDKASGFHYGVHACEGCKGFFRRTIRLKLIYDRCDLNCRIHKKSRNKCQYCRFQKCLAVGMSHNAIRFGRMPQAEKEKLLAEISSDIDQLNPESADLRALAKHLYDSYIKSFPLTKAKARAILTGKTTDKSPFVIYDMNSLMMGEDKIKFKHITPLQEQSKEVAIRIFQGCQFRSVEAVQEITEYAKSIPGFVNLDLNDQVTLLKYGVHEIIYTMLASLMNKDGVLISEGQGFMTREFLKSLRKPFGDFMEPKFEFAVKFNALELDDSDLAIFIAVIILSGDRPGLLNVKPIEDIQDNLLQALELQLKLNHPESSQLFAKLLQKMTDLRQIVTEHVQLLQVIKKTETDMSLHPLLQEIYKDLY
Outline: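 Protein-fragment complementation of split Venus YFP reports PPARg/SRC-1 interaction in HEK293T (transfected 48 h before treatment), exposed 8 h. Readout: N/C fluorescence ratio at 488 nm from imaging, Draq5 for segmentation, positive fit relative to DMSO.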

[5] = molecular target: Peroxisome proliferator-activated receptor gamma (Homo sapiens) (UniProt P37231); experiment: OT_PPARg_PPARgSRC1_1440: Odyssey Thera (OT) 24-hour Protein-Complementation Assay for Peroxisome Proliferator-activated Receptor Gamma/ SRC-1 Co-activator (AID 2283388);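 further: nuclear to cytoplasmic ratio of reconstituted Venus YFP fluorescence in fixed imaged cells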
Outline: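 Transient HEK293T, YFP fragments 1-158/159-239 (mutant IFP1/IFP2) fused to PPARg/SRC-1; 24 h dosing; fix 4% formaldehyde, Draq5; Opera imaging 488/635 nm; N/C ratio, gain vs DMSO.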

[6] = CEETOX_H295R_11DCORT: CeeTox H295R High-throughput Steroidogenesis Assay for 11-Deoxycortisol (11DCORT) (AID 2283432; active means hit-call score of the fitted dose curve at least 0.9, where 1 is the maximum; inactive means score below 0.9;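 further: 11-deoxycortisol secreted into the medium measured by LC-MS/MS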); details: actives raise or lower the signal
Outline: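 Human adrenal H295R cells were prestimulated with 10 uM forskolin for 48 h, then exposed to test chemical (0.1% DMSO final) for 48 h. Medium 11-deoxycortisol was quantified by MTBE extraction and HPLC-MS/MS; bidirectional fitting relative to DMSO.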

[7] = CEETOX_H295R_CORTIC: CeeTox H295R High-throughput Steroidogenesis Assay for Corticosterone (CORTIC) (AID 2283437; active means hit-call score of the fitted dose curve at least 0.9, where 1 is the maximum; inactive means score below 0.9;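 further: corticosterone secreted into medium quantified by mass spectrometry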); details: actives raise or lower the signal
Outline: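 Corticosterone secreted into medium is measured by reverse-phase HPLC with tandem MS following liquid-liquid extraction. Cells are forskolin-stimulated (10 uM, 48 h) before 48 h test exposure; activity fitted in both directions against DMSO.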

[8] = CEETOX_H295R_CORTISOL: CeeTox H295R High-throughput Steroidogenesis Assay for Cortisol (AID 2283438; active means hit-call score of the fitted dose curve at least 0.9, where 1 is the maximum; inactive means score below 0.9;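 further: cortisol secreted into medium quantified by LC-MS/MS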); details: actives raise or lower the signal
Outline: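 H295R human adrenal cells were prestimulated 48 h with 10 uM forskolin, then exposed 48 h to test chemical (0.1% DMSO final). Medium cortisol was quantified by HPLC-MS/MS after MTBE extraction; bidirectional fitting relative to DMSO baseline.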

[9] = molecular target: Retinoic acid receptor RXR-alpha (Homo sapiens) (UniProt P19793); experiment: OT_NURR1_NURR1RXRa_1440: Odyssey Thera (OT) 24-hour HEK293T Protein Complementation Assay for Nurr1/retinoid X receptor (RXR) (AID 2283386)
Outline: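 HEK293T cells were dosed with compound and read 24 h later by fluorescence intensity in a protein-fragment complementation format, where Nurr1–RXRα interaction reconstitutes a split reporter. Activity was fitted as gain of signal relative to DMSO baseline.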

[10] = molecular target: Estrogen receptor beta (Homo sapiens) (UniProt Q92731); experiment: OT_ER_ERbERb_1440: Odyssey Thera (OT) 24-hour HEK293T Protein-Complementation Assay for Estrogen Receptor-beta/-beta Homodimer (AID 2283380);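 further: fluorescence gain from ER beta LBD homodimer complementation read by laser scanning cytometry; scored as signal increase over DMSO baseline for both agonists and antagonists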
Chain of Estrogen receptor beta (Homo sapiens) (Q92731 whole entry, looked up, the tested form may be a part): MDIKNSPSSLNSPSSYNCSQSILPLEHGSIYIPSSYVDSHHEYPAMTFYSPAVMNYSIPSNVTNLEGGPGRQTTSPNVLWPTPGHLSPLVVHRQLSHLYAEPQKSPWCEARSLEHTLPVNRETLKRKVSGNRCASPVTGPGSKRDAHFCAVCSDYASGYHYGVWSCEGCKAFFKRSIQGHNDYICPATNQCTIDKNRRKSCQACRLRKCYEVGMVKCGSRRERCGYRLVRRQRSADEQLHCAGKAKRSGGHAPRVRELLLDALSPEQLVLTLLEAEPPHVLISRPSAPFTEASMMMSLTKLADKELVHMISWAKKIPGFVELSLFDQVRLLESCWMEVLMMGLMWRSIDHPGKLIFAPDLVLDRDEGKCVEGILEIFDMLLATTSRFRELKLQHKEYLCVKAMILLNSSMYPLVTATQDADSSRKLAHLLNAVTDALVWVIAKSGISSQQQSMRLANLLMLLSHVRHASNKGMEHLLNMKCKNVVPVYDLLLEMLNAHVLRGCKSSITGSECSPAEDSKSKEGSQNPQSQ
Outline: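 Fluorescence increase, nuclear for agonists or whole-cell for antagonists, relative to DMSO vehicle, quantified by laser scanning cytometer after fixation and Draq5 staining. Readout from 24 h treatment of HEK293T cells carrying complementation-paired ER beta LBD (aa 310-547).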

[11] = CEETOX_H295R_OHPREG: CeeTox H295R High-throughput Steroidogenesis Assay for OH-Pregnenolone (OHPREG) (AID 2283434; active means hit-call score of the fitted dose curve at least 0.9, where 1 is the maximum; inactive means score below 0.9); details: actives raise or lower the signal
Outline: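 Hormone levels in spent medium were measured by tandem mass spectrometry following liquid-liquid extraction. Cells (H295R) had been forskolin-stimulated (10 uM, 48 h) before a 48 h chemical exposure at 0.1% DMSO, with activity fitted in both directions against DMSO.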

[12] = CEETOX_H295R_OHPROG: CeeTox H295R High-throughput Steroidogenesis Assay for OH-Progesterone (OHPROG) (AID 2283435; active means hit-call score of the fitted dose curve at least 0.9, where 1 is the maximum; inactive means score below 0.9); details: actives raise or lower the signal
Outline: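 H295R human adrenal cells were prestimulated 48 h with 10 uM forskolin, then exposed 48 h to test chemical (0.1% DMSO final). 17alpha-hydroxyprogesterone in medium was measured by HPLC-MS/MS after MTBE extraction; bidirectional fitting vs DMSO.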

[13] = CEETOX_H295R_ESTRADIOL: CeeTox H295R High-throughput Steroidogenesis Assay for Estradiol (AID 2283440; active means hit-call score of the fitted dose curve at least 0.9, where 1 is the maximum; inactive means score below 0.9;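 further: estradiol secreted into medium quantified by LC-MS/MS after dansyl derivatisation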); details: actives raise or lower the signal
Outline: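 Following OECD 456 with minor changes, H295R cells received 10 uM forskolin for 48 h and then test chemical for 48 h. Hormone output was read by HPLC-MS/MS, with cytotoxic concentrations diluted until MTT viability reached ≥70%.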

[14] = CEETOX_H295R_ESTRONE: CeeTox H295R High-throughput Steroidogenesis Assay for Estrone (AID 2283441; active means hit-call score of the fitted dose curve at least 0.9, where 1 is the maximum; inactive means score below 0.9;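 further: estrone secreted into medium measured by LC-MS/MS after dansyl derivatization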); details: actives raise or lower the signal
Outline: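 H295R cells; 48 h forskolin (10 uM) prestimulation; 48 h compound exposure, 0.1% DMSO final. Medium estrone: MTBE extraction, dansyl derivatization, HPLC-MS/MS. Bidirectional fit vs DMSO.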

[15] = CEETOX_H295R_PROG: CeeTox H295R High-throughput Steroidogenesis Assay for Progesterone (PROG) (AID 2283442; active means hit-call score of the fitted dose curve at least 0.9, where 1 is the maximum; inactive means score below 0.9;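 on AC50: human H295R adrenal cells primed with 10 µM forskolin before dosing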); details: actives raise or lower the signal
Outline: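 Adrenal H295R line, forskolin-stimulated (10 uM, 48 h) before dosing. 48 h exposure, 0.1% DMSO vehicle. Secreted progesterone by reverse-phase HPLC with ESI+ MS/MS quantification; DMSO-normalised bidirectional curve fit.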

[16] = molecular target: Bile acid receptor (Homo sapiens) (UniProt Q96RI1); experiment: OT_FXR_FXRSRC1_0480: Odyssey Thera (OT) 8-hour HEK293T Protein-Complementation Assay for Farnesoid X receptor/SRC-1 Co-activator (AID 2283383)
Chain of Bile acid receptor (Homo sapiens) (Q96RI1 whole entry, looked up, the tested form may be a part): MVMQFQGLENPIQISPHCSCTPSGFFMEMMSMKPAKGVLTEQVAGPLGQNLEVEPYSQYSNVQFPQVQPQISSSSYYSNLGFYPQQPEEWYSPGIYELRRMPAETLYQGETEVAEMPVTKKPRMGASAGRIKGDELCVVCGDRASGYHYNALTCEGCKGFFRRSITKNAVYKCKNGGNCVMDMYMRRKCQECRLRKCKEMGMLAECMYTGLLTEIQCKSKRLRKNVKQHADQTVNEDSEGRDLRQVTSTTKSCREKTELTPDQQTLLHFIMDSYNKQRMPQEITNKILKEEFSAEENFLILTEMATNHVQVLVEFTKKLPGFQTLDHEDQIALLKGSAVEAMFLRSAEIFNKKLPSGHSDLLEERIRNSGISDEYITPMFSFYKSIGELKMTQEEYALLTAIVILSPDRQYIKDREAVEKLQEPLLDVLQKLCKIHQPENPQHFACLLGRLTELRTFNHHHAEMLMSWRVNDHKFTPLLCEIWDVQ
Outline: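 HEK293T cells expressing FXR and SRC-1 fused to reporter fragments were dosed with compound for 8 h; fluorescence from the reconstituted reporter marked co-activator recruitment. Gain of signal was fitted against the DMSO baseline.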

[17] = read-out: Tumor necrosis factor receptor superfamily member 6 (Homo sapiens) (UniProt P25445); experiment: LTEA_HepaRG_FAS: Life Technologies and Expression Analysis (LTEA) Assay for Fas cell surface death receptor (FAS) using HepaRG (AID 2283447; active means hit-call score of the fitted dose curve at least 0.9, where 1 is the maximum; inactive means score below 0.9); details: mRNA level, 48 h; actives raise or lower the signal
Outline: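 FAS transcript level was measured by TaqMan qRT-PCR against three housekeeping genes after 48 h chemical exposure. Cells were HepaRG, 0.5% DMSO vehicle, with a top concentration of 100 uM and half-log dilutions over eight points, in duplicate.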

Measured: AC50

CCCCCC1C(=O)CCC1CC(=O)OC (centres undefined)
inactive: [1] | [2] | [3] | [4]

CC(=O)N(C)C
inactive: [1] | [2] | [4] | [5]

O=c1cc(-c2ccc(O)cc2)oc2cc(O)cc(O)c12
inactive: [4] | [5] | [7] | [8]
active: [6] 8.73 µM

CCCCCCCCOC(C)=O
inactive: [1] | [2] | [3] | [9] | [4] | [5]

CN(C)C(=O)Nc1ccccc1
inactive: [10] | [1] | [2] | [9] | [4] | [5]

OCC=Cc1ccccc1
not listed: [3] | [5] | [6] | [7] | [8] | [16] | [17]
inactive: all other assays above

COc1ccc(OC)cc1
inactive: [1] | [2] | [3] | [9] | [5]

CC1=CCC(=C(C)C)CC1
active: [9] 77.4 µM
inactive: [1] | [2] | [3]

OC[C@@H](O)[C@H](O)[C@@H](O)[C@@H](O)CO
inactive: [1] | [2] | [3] | [9] | [4] | [5]

Cc1cccc(C)c1
inactive: [1] | [2] | [9]

CCCO[Si](OCCC)(OCCC)OCCC
inactive: [10] | [1] | [2] | [4] | [5]

C1=COCCC1
inactive: [1] | [2] | [16] | [3]

CCCC(O)C(CC)CO (centres undefined)
inactive: [10] | [1] | [2] | [9] | [4] | [5]

CC(O)CNCC(C)O (centres undefined)
active: [1] 29.8 µM
inactive: [2] | [4]

C#C[C@]1(O)CC[C@H]2[C@@H]3CCc4cc(O)ccc4[C@H]3CC[C@@]21C
inactive: [3] | [9] | [4] | [5] | [12] | [8] | [17]
active: [3] 35.3 µM | [9] 18.2 µM | [6] 0.364 µM | [11] 0.369 µM | [7] 0.142 µM | [15] 0.372 µM

NC(N)=S
inactive: [1] | [2] | [3] | [9] | [4] | [5]

CC(=O)OC(C)(C)C1CC=C(C)CC1 (centres undefined)
inactive: [1] | [2] | [4] | [5]
